Test results as given in PubChem BioAssay (NCATS).
Inconclusive results are not listed. For some of these results: Potency and affinity values are given separately. Active and inactive are the calls of the source. Unless noted, the rule behind the calls is not given here.

Experiments:
[1] = Ebola virus entry assay, green fluorescence channel
[2] = Ebola virus entry assay, blue channel fluorescence
[3] = Ebola virus entry assay, ratio channel
[4] = Ebola virus entry assay, green channel fluorescence
[5] = Ebola virus entry assay, reporter ratio channel; Channel type: primary
[6] = Ebola virus entry assay, blue channel (ratio component)
[7] = qHTS assay for measurement of the activity of small molecule inhibitors on Zika virus induced Caspase-3 activity in human iPSC derived neural progenitor cells (hNPCs) (AID 1224857; active = well fitted inhibition curve with a large enough effect; note: % of control where 0% means no effect; nearly all actives have a fitted effect of over 65% in size); settings: hNPCs ZIKV-induced caspase-3/7, Caspase-Glo luminescence, 6 h; series mostly up to 45.7 µM
Method in brief: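 hNPCs seeded 350 cells/well, cultured 16–20 h; compounds added 1 h before ZIKV (2 FFU/cell), 37 C 6 h. Caspase-Glo 3/7 luminescence after 30 min RT; % inhibition from induction scaled to uninfected (0%) and infected (100%) wells.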

[8] = qHTS assay for measurement of the activity of small molecule inhibitors on Zika virus induced Caspase-3 activity in human astrocytoma cells (AID 1224859; active = well fitted inhibition curve with a large enough effect;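 note: plate controls were ZIKV-infected untreated cells for no effect and uninfected cells for full effect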); settings: SNB-19 ZIKV-induced caspase-3/7, luminescence, 6 h; series mostly up to 45.7 µM
Method in brief: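 Luminescence read-out (Caspase-Glo 3/7, 30 min RT) of caspase activity in SNB-19 cells infected 6 h with ZIKV, 2 FFU/cell, after 1 h compound pretreatment; % inhibition from induction normalised to uninfected (0%) and infected (100%) wells.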
Throughout, for efficacy: 0% is about no effect.

CC(C)Cn1cnc2c1c(=O)n(C)c(=O)n2C
inactive: efficacy [1] -27.1% | outcome [2] | outcome [3] | outcome [4] | outcome [5] | outcome [6]

CCN(Cc1ccc(Cl)nc1)/C(=C/[N+](=O)[O-])NC
inactive: efficacy [1] -11.7% | outcome [2] | outcome [3] | outcome [4] | outcome [5] | outcome [6] | Potency [7] | outcome [8]

CC1(C)OC[C@@H](COC(=O)CCc2ccc(OC[C@@H](O)CNCCNC(=O)N3CCOCC3)cc2)O1
inactive: efficacy [1] -15.7% | outcome [2] | outcome [3] | outcome [4] | outcome [5] | outcome [6]

CC(=O)[C@H]1CC[C@H]2[C@@H]3CC=C4C[C@@H](O)CC[C@]4(C)[C@H]3CC[C@]12C
inactive: efficacy [1] -13.3% | outcome [2] | outcome [3] | outcome [4] | outcome [5] | outcome [6]

CCCCCCCCCCCCOCCOCCOCCOCCOCCOCCOCCOCCOCCO
inactive: efficacy [1] -12.9% | outcome [2] | outcome [3] | outcome [4] | outcome [5] | outcome [6]

CN1CC(=O)N2[C@H](c3ccc4c(c3)OCO4)c3[nH]c4ccccc4c3C[C@@H]2C1=O
inactive: efficacy [1] 22.3% | outcome [2] | outcome [3] | outcome [4] | outcome [5] | outcome [6]

CC1Sc2c(C(=O)O)c(=O)c3cc(F)c(N4CCNCC4)cc3n21 (stereo unspecified)
inactive: efficacy [1] 10.3% | outcome [2] | outcome [3] | outcome [4] | outcome [5] | outcome [6] | Potency [7] | outcome [8]
